# LYPLA1 inh = LYPLA1 inhibitors, primary screen, counter-screen for PME1 inhibitor project, biochemical, fluorescence polarization, FP-Rh probe ABPP. inhibition, % at 5.9 µM. AID 2174, 2009. 0.16% of 320,000 active. recombinant LYPLA1. Acyl-protein thioesterase 1 (Homo sapiens), O75608;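 active = inhibition above the mean of all tested compounds plus 3 SD, set per campaign, cut at about 14% in these data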;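 also: inhibitors block serine hydrolase probe labeling of LYPLA1 so polarization falls; 0% = enzyme with DMSO and 100% = wells lacking LYPLA1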
# PAFAH1B3 FP inh = PAFAH1B3 enzyme inhibitors, primary screen, biochemical, fluorescence polarization, human. Platelet-activating factor acetylhydrolase IB subunit alpha1 (Homo sapiens), Q15102. recombinant PAFAH1B3, FP-rhodamine probe. inhibition, % at 3.39 µM. 0.28% of 340,000 active;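 active = inhibition above the screen-wide average of all tested compounds plus 3 SD, cut at about 25% in these data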;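 also: 0% = enzyme with DMSO only and 100% = wells lacking PAFAH1B3 protein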
# Target sequence (Q15102 whole entry, looked up): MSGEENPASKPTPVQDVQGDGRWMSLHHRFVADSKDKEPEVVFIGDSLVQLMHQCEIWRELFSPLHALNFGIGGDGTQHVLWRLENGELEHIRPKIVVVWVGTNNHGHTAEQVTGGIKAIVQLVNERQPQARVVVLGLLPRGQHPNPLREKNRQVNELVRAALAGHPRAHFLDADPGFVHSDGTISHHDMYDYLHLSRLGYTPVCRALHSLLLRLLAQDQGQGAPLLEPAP
# LYPLA2 counter = LYPLA2 inhibitors, primary screen, counter-screen for PME1 inhibitor project, biochemical, fluorescence polarization, FP-Rh probe ABPP; Acyl-protein thioesterase 2 (Homo sapiens), O95372; recombinant LYPLA2; inhibition, % at 5.9 µM; 0.38% of 320,000 active;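 active = inhibition above the screen-wide mean plus 3 SD, limit set per campaign, cut at about 26% in these data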;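 also: 0% = LYPLA2 with DMSO and 100% = wells lacking LYPLA2 enzyme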
# Target sequence (O95372 whole entry, looked up): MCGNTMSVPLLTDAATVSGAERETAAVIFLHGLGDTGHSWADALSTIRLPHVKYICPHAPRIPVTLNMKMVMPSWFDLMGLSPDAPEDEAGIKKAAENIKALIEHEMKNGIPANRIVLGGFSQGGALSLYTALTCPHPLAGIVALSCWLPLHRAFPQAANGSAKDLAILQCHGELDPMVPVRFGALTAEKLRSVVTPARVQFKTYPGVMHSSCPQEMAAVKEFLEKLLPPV
# PAFAH1B2 FP inh = PAFAH1B2 enzyme inhibitors, primary screen, biochemical, fluorescence polarization, human; 1.2% of 340,000 active; inhibition, % at 3.39 µM; recombinant PAFAH1B2, FP-rhodamine activity probe; Platelet-activating factor acetylhydrolase IB subunit alpha2 (Homo sapiens), P68402;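 active = inhibition above the mean of all tested compounds plus 3 SD, cut at about 24% in these data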;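 also: 0% = enzyme with DMSO and 100% = wells lacking PAFAH1B2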
# pPAFAH FP inh = pPAFAH enzyme inhibitors, primary screen, biochemical, fluorescence polarization, human. Platelet-activating factor acetylhydrolase (Homo sapiens), Q13093. recombinant pPAFAH, FP-rhodamine probe fluorescence polarization. inhibition, % at 3.39 µM. 1.5% of 330,000 active;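 active = inhibition above the mean inhibition across the screen plus 3 SD, cut at about 25% in these data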;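 also: inhibitors block binding of the rhodamine activity-based probe so polarization drops; 0% = enzyme with DMSO and 100% = wells lacking pPAFAH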
# PAFAH2 inh = PAFAH2 enzyme inhibitors, primary screen, biochemical, fluorescence polarization, human | recombinant PAFAH2, FP-rhodamine activity probe | inhibition, % at 3.39 µM | 0.99% of 340,000 active | AID 492956, 2010;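 active = inhibition above the mean over all tested compounds plus 3 SD, cut at about 30% in these data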;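 also: inhibitors block probe labeling of enzyme so polarization drops; 0% = enzyme with DMSO and 100% = wells lacking PAFAH2 protein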
# Active calls of the source: *; x = no result shown. This is a sample that favours compounds with a hit; in the whole collection about 2.9% have one here.
SMILES,LYPLA1 inh,PAFAH1B3 FP inh,LYPLA2 counter,PAFAH1B2 FP inh,pPAFAH FP inh,PAFAH2 inh
CC(=O)Nc1ccc(-c2csc(NC(=O)CN3C(=O)NC4(CCCC4)C3=O)n2)cc1,-3.9,3.6,-2.7,2.4,2.9,0.1
C=CCn1c(-c2cccn(Cc3cccc(Cl)c3)c2=O)n[nH]c1=S,2.4,-1.4,-3.2,1.4,-1.1,-1.2
Cc1ccc(OCc2cc(C(=O)NCCn3cccn3)no2)cc1C,1.4,9.0,3.9,2.2,6.0,-6.8
COc1cccc(CNS(=O)(=O)c2c(C(=O)N3CCCCCC3)c(C)n(C)c2C)c1,1.2,10.2,3.4,9.8,3.6,4.9
Clc1ccc(N=C2SCC3CCCCN23)cc1 (stereo unspecified),1.2,-4.5,6.6,0.9,1.3,4.5
CCOC(=O)N1CCN(S(=O)(=O)c2ccc(C(=O)NNc3nc4c(C)cc(C)cc4s3)cc2)CC1,-2.1,x,4.2,x,32.1*,x
CC1C/C(=N\NC(=O)c2ccc(NS(=O)(=O)c3ccc(Br)cc3)cc2)CC(C)(C)C1 (stereo unspecified),-8.0,-10.4,-2.4,25.5*,17.8,13.7
COc1cc(CCC(=O)OCC(=O)Nc2ccc(C)cc2Br)cc(OC)c1OC,1.7,6.0,3.1,-1.0,5.9,6.8
COc1ccc(C(=O)OCC(=O)Nc2ccc(F)c(F)c2)cc1OC,-1.2,3.1,10.5,-2.5,29.8*,81.8*
COc1ccc(Cl)cc1Nc1nc(-c2sc(NC(=O)C(C)(C)C)nc2C)cs1,-11.6,9.9,-0.9,2.4,9.8,2.6
CCOC(=O)c1c(N)sc(-c2ccccc2)c1C,-0.1,15.3,3.5,-1.1,34.3*,3.1
CCCCn1c(CCC(=O)O)ccc1-c1cccs1,-0.9,-1.8,-0.9,9.6,28.0*,4.4
C[C@@H]1O[C@@H](OC2C(O)C(OCCc3ccc(O)c(O)c3)OC(CO)C2OC(=O)/C=C/c2ccc(O)c(O)c2)[C@H](O)[C@H](O)[C@H]1O (stereo partly specified),-0.9,x,3.5,x,46.1*,x
CCOCCCNC1=C(Cl)C(=O)c2ccccc2C1=O,1.3,21.1,3.4,6.1,-1.0,2.0
Cc1ccc(C(=O)OC2CCS(=O)(=O)c3sccc32)cc1 (stereo unspecified),2.9,-1.3,13.7,-1.6,1.5,-7.4
NC(Cc1c[nH]c2ccc(OCc3ccccc3)cc12)C(=O)O (stereo unspecified),-2.2,9.0,7.2,12.5,25.9*,-0.6
O=C(CCNS(=O)(=O)c1cccc2nonc12)N1CCN(c2cccc(Cl)c2)CC1,2.8,3.7,47.8*,-1.2,0.1,12.1
COc1cccc(N=CC2=C(O)CC(C)(C)CC2=O)c1,-2.6,3.6,9.0,2.2,6.5,-1.8
O=C1CC(c2ccco2)CC(O)=C1C=Nc1cc(Cl)ccc1Cl (stereo unspecified),4.3,1.3,0.5,4.3,18.6,6.3
COc1ccc(NC(=O)CSc2nc3ccsc3c(=O)n2CCC(=O)O)c(OC)c1,1.8,6.8,9.6,3.8,4.5,1.8
O=C(NCCCNc1ccc(C(F)(F)F)cc1[N+](=O)[O-])c1ccc(Cl)cc1,-14.5,6.0,-11.6,29.4*,9.7,-2.3
O=C(Nc1ccc(Cl)cc1)Nc1ccccc1NS(=O)(=O)c1cccs1,-1.5,10.1,-1.3,26.5*,16.9,1.0
C#CCOCCOCCOCCNc1nc(N2CCN(C(=O)CCCCCCCCCCNC(=O)Cn3cc(C[C@@H](C)O)nn3)CC2)nc(N2CCN(C(=O)CCCCCCCCCCNC(=O)[C@H](CCCCN)n3cc(CCCC(=O)O)nn3)CC2)n1,-6.1,-12.1,6.5,-2.6,25.3*,-4.5
CNC(=S)NNC(=O)c1oc2nc(-c3ccccc3)cc(C)c2c1N,-2.1,-3.2,7.1,0.4,3.6,2.4
Cc1cc(C)n(-c2ccc(C(=O)OCC(=O)Nc3ccc(Cl)c(S(=O)(=O)N(C)C)c3)cc2)n1,-13.5,1.5,-15.2,-1.1,25.0*,72.7*
SMILES,LYPLA1 inh,PAFAH1B3 FP inh,LYPLA2 counter,PAFAH1B2 FP inh,pPAFAH FP inh,PAFAH2 inh
COc1cccc2sc(Nc3nc(-c4ccccn4)cs3)nc12,1.6,14.3,-1.0,13.2,28.2*,23.8
O=C(COc1ccccc1)N1CCN(c2ccc([N+](=O)[O-])c(N3CCCCC3)c2)CC1,12.3,3.2,4.8,-1.6,3.2,4.8
COC(=O)COc1ccc2c(=O)c(Oc3ccccc3)c(C)oc2c1,2.5,9.1,-0.2,7.5,2.5,3.4
Cc1noc(NS(=O)(=O)c2ccc(NC(=O)C(Cl)(Cl)Cl)cc2)c1C,-0.4,-3.4,5.4,7.1,-2.1,3.1
O=C(COc1ccc2ccc(=O)oc2c1)N1CCN(c2ccc(F)cc2)CC1,-3.4,3.1,8.6,7.1,-0.1,1.5
CCOc1cccc2cc(C(=O)NCc3ccc(F)cc3)c(=N)oc12,-0.2,-0.3,2.4,-4.1,7.9,-3.4
CC1CCN(S(=O)(=O)c2cccc(C(=O)NCc3ccco3)c2)CC1,0.1,3.1,1.2,24.5*,2.8,6.2
COc1ccc(NC(=O)N2CCCC(c3nc(-c4ccc(C(C)C)cc4)no3)C2)cc1 (stereo unspecified),-8.3,-6.7,-3.1,29.6*,20.8,-8.7
COc1ccc(Cl)cc1NC(=O)CSc1nc(=O)n(CCN(C)C)c2c1CCCC2,-4.0,-1.2,0.9,-4.2,3.8,11.6
CCC(=O)[C@@]1(C)[C@H](C)C[C@H]2[C@@H]3CCC4=CC(=O)C=C[C@]4(C)[C@H]3[C@@H](O)C[C@@]21C,-0.2,2.6,5.0,4.4,-4.4,-3.4
Cc1ccc(S(=O)(=O)Nc2ccc3c(c2)C(=O)N([C@H](C)CO)C[C@H](C)[C@@H](CN(C)C(=O)Nc2ccc(C(F)(F)F)cc2)O3)cc1,x,3.9,x,7.7,24.7*,7.0
Cc1cccc(NC(=O)C2CCN(S(=O)(=O)c3ccc(Cl)cc3)CC2)n1,-0.5,1.6,-3.5,29.5*,4.5,2.6
O=C(COC(=O)c1ccc2c(c1)S(=O)(=O)c1ccccc1C2=O)NC1CC1,6.7,2.8,8.5,2.3,29.9*,-3.3
O=C(Cn1c(=O)n(Cc2ccc(F)cc2)c(=O)c2ccccc21)NCC1CCCO1 (stereo unspecified),1.2,0.0,-4.0,2.0,-7.0,-1.5
O=C(COC(=O)c1cnccn1)c1ccc(Br)cc1,1.6,3.8,4.7,26.1*,-3.6,2.5
O=C(CNc1cccc(F)c1)Nc1cccc(S(=O)(=O)N2CCCCC2)c1,x,-0.1,x,2.8,x,1.3
CC1C/C(=C/c2cccs2)C(=O)/C(=C/c2cccs2)C1 (stereo unspecified),-7.4,-5.2,-4.7,-5.9,15.8,-5.5
COc1cccc2c(=O)c3cccc(N)c3[nH]c12,-6.5,11.5,-8.0,0.1,30.9*,9.8

# Screens (PubChem BioAssay)
